# Out of some 360,000 compounds screened, about 17,000 (4.7%) were called active. Not shown: some 5% with an inconclusive outcome. No stated cut-off is given here; in the data, active means activity change below about -50%; inconclusive means mostly about -30% to -49%; inactive means weaker than that. For the sample, actives were picked, then their nearest neighbours and some compounds at random.
# Assay: qHTS for Inhibitors of Inflammasome Signaling: IL-1-beta AlphaLISA Primary Screen
# Details: THP-1 LPS/ATP IL-1B secretion, 16 h; at 57.5 µM, active compounds read low
# From the text: Inflammasomes are a set of intracellular multi-protein complexes that enable autocatalytic activation of inflammatory caspases and drive the innate immune response to counter harmful agents. […] A qHTS assay, based on AlphaLISA technology, was developed to screen the Molecular Libraries Small Molecule Repository (MLSMR) to look for novel inflammasome inhibitors. The assay detects IL-1B using AlphaLISA anti-IL-1B acceptor and donor beads. A decreased emission signal, indicating reduced IL-1B secretion, is the desired outcome for this assay. NIH Chemical Genomics Center [NCGC] NIH Molecular Libraries Probe Centers Network [MLPCN] MLPCN Grant: MH095513 Assay Provider: Shyam Biswal Ph.D., Johns Hopkins University Immunity. 2012 Jul 27;37(1):85-95. PMID: 22819042 [2] Curr Pharm Des. 2012;18(16):2320-8. PMID: 22390695
# Three microliters containing 3000 THP-1 cells were dispensed into the wells of solid, white, tissue culture treated Greiner 1,536-well plates. Library compounds and positive control, Glyburide, were pin-transferred (23 nL) by a Kalypsys pin-tool equipped with a 1,536-pin array, resulting in final compound concentration ranges of 2.5 nM to 57.5 uM. After 1 hr of cell culture incubation (37 °C, 5% CO2), 1 microL of 1 microg/mL lipopolysaccharide (250 ng/mL, final) and 5 mM ATP (1.25 mM, final) were added to stimulate the cells. After 16 hr of cell culture incubation with the compounds, 1.5 uL of anti-IL-1B acceptor beads (6 ug/mL, final) and biotinylated antibody (0.6 nM, final) were added to the plate, followed by a 1 hr incubation at ambient temperature. To detect the secreted IL-1B, 1.5 uL of AlphaLISA SA-Donor beads (24 ug/mL, final) were added, followed by 30 min of incubation in the dark at ambient temperature. The AlphaLISA signal was read by a PerkinElmer EnVision plate reader with an ultrasensitive luminescence detector and 1536 Plate HTS AlphaScreen aperture (excitation of 680nm and emission of 615nm).
# On the % scale 0 is the no-effect control and ±100 the full control effect.
row,SMILES,activity change
1,O=S(=O)(O)c1cc2onnc2c2ccccc12,0% (inactive)
2,CC[C@@]12C(=O)N(c3ccccc3)C(=O)N1[C@H](c1ccc(Br)cc1)[C@@H]1C(=O)N(C(C)(C)C)C(=O)[C@@H]12,12% (inactive)
3,CC(=O)Oc1ccc(Cn2c(C)c(C(=O)NCc3ccc(C#N)cc3)sc2=O)cc1,8.83% (inactive)
4,COc1ccc(/C=C/C(=O)OCC(=O)Nc2cccc(Oc3ccccc3)c2)c(OC)c1,-2.25% (inactive)
5,C[C@H]1CN([C@@H](C)CO)C(=O)c2cc(-c3cccc(F)c3)cnc2O[C@@H]1CN(C)S(C)(=O)=O,7.01% (inactive)
6,CC1(c2cccc(N)c2)OCCO1,-13.4% (inactive)
7,O=C(Nc1cccc(F)c1)N1C2CCC1CC(O)(c1cccnc1)C2 (centres undefined),31.6% (inactive)
8,CCOC(=O)COn1c(=O)c(-c2ccc(OCC)cc2)[n+]([O-])c2ccccc21,4.15% (inactive)
9,CC(C)Oc1ccc(CCc2n[nH]c(=S)n2Cc2ccccc2)cc1,16.3% (inactive)
10,CC(=O)c1c(C)[nH]c(C(=O)OCC(=O)Nc2c(C)n(C)n(-c3ccccc3)c2=O)c1C,30.6% (inactive)
11,COc1ccccc1-n1c(-c2cc(-c3ccco3)[nH]n2)n[nH]c1=S,5.01% (inactive)
12,N/C(Cc1ccc([N+](=O)[O-])cc1)=N\OC(=O)COc1ccc2ccccc2c1,-59.9% (active)
13,Cc1c(CN2CC[C@@H](N3CCN(c4ccccn4)CC3)[C@H](O)C2)[nH]c2ccc(F)cc12,-50.8% (active)
14,COc1ccc2c(C)c(CCC(=O)NC3CC3)c(=O)oc2c1C,-19.2% (inactive)
15,COc1cc(-c2nnc(NC(=O)CS(=O)(=O)c3ccc(Cl)cc3)o2)cc(OC)c1OC,-11% (inactive)
16,C[C@@H]1CN([C@@H](C)CO)C(=O)CCCn2nncc2CO[C@H]1CN(C)Cc1ccc(C(F)(F)F)cc1,14.2% (inactive)
17,Cc1ccc(S(=O)(=O)N2CCOCC2)cc1NC(=O)CSc1nnc(N)s1,18.9% (inactive)
18,COc1ccc(NC(=O)C2Cc3c(-c4ccc5c(c4)OCO5)ccnc3O2)cn1 (centres undefined),22.6% (inactive)
19,CCCC/C(C)=N/NC(=O)NC1CCCCC1,14.3% (inactive)
20,COc1ccccc1CNCc1cccs1,10.3% (inactive)
21,Cc1nn(Cc2ccc(Cl)cc2)c(Cl)c1/C=N/NC(=O)c1cccnc1,-70.6% (active)
22,COc1ccc(NC(=O)c2cc(-c3cc(OC)c(OC)c(OC)c3)nc3ccccc23)c(OC)c1,42.6% (inactive)

row,SMILES,activity change
1,Cc1ccc(NC(=O)c2cnc(SCC(=O)NCC3CCCO3)n(C)c2=O)cc1 (centres undefined),-103% (active)
2,O=C(CN1C(=O)/C(=C\c2ccccc2F)SC1=S)Nc1nc2ccccc2s1,-3.88% (inactive)
3,CNC(=O)c1cccc2nc3ccccc3nc12,-78.6% (active)
4,NS(=O)(=O)c1ccc(CCNC(=S)Nc2ccc(S(N)(=O)=O)cc2)cc1,-3.65% (inactive)
5,O=c1[nH]c(=S)[nH]c(O)c1/C=C1\C=Nc2ccccc21,-3.38% (inactive)
6,CN(CCCNC(=O)CN1C(=O)CC(C)(C)S(=O)(=O)c2ccccc21)C1CCCCC1,0% (inactive)
7,Cc1ccc(C)c(NC(=O)c2cc(-c3cc(C)cc(C)c3O)n[nH]2)c1,-93.5% (active)
8,Cc1ccc(C(=O)C[n+]2cc(-c3ccccc3)n3c2CCCCC3)cc1,-83.1% (active)
9,O=C(CCC1CCCN(C(=O)Cc2ccc(F)cc2)C1)N1CCN(c2ccccn2)CC1 (centres undefined),-15.7% (inactive)
10,CC1=C(C(=O)N2CCOCC2)CC(CC(=O)NCCCN(C)C)C(=O)N1Cc1ccc(C(C)(C)C)cc1 (centres undefined),-21.9% (inactive)
11,CC(C)c1ccc(CC(=O)N2CCC2(C)C(=O)NS(=O)(=O)c2ccc(C(C)(C)C)cc2)cc1 (centres undefined),19.2% (inactive)
12,CCCCN(Cc1ccccc1)C(=O)C1CCN(Cc2sccc2C)CC1,-20.5% (inactive)
13,Nc1nnc(SCC(=O)Nc2ccc3nc(SCC(=O)Nc4ccccc4)sc3c2)s1,-29.4% (inactive)
14,O=C(CSc1cccc[n+]1[O-])c1ccc(-c2ccccc2)cc1,31.4% (inactive)
15,CN(CC(=O)NC1CCCCC1)S(=O)(=O)c1ccc(Br)s1,2.52% (inactive)
16,O=C(O)CC12CC3CC(C1)CC(n1ncc(NCc4ccc(F)cc4)c(Cl)c1=O)(C3)C2,-16% (inactive)
17,Cc1nc2ccccc2c(-c2ccccc2)c1C(=O)c1ccccc1,29.5% (inactive)
18,COc1ccc(CCNC(=O)COc2cc(C)cc3oc(=O)c(C)c(C)c23)cc1OC,-1.44% (inactive)
19,Cc1ccc(CS(=O)Cc2ccc(C(=O)N3CCOCC3)o2)cc1 (centres undefined),41.9% (inactive)
20,CCC1CCCCN1C(=O)CSc1nc(C)cc(C)n1 (centres undefined),-6.03% (inactive)
21,O=C(Nc1cccnc1)c1ccc(Cl)cc1[N+](=O)[O-],0% (inactive)
22,Cc1c(CN2CCC(CO)(CCOc3ccccc3)CC2)[nH]c2ccc(Cl)cc12,-96.7% (active)

# From PubChem BioAssay AID743279 (National Center for Advancing Translational Sciences (NCATS), 2014)
